IL-1B inflam inh: qHTS for Inhibitors of Inflammasome Signaling: IL-1-beta AlphaLISA Primary Screen | AID 743279, 2014 | 360,000 tested, 4.7% active | activity change, % at 57.5 µM | THP-1 LPS/ATP IL-1B secretion, AlphaLISA, 16 h; hits give low values; in the data active = activity change below about -50%; inconclusive = mostly about -30% to -49%
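Secreted IL-1B measured by AlphaLISA bead assay after 16 h compound exposure of THP-1 cells; compounds (final up to 57.5 uM) added 1 h before LPS (250 ng/mL) and ATP (1.25 mM) stimulation; lower signal means less secretion.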
DT40 TDP1 CPT: qHTS for Inhibitors of human tyrosyl-DNA phosphodiesterase 1 (TDP1): qHTS in cells in presence of CPT. chicken DT40 Tdp1-/-;hTDP1 cells + 20 nM CPT, ATP luminescence, 48 h. Potency, µM (top dose mostly 46.2 µM), usual class: inhibitors. 420,000 tested, 12% active; also: nearly all actives have a fitted effect of over 55% in size
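Chicken DT40 Tdp1-/- cells complemented with human TDP1, 400 cells/well, exposed to compounds plus 20 nM camptothecin for at least 48 h at 37 C; viability read as ATP content by CellTiter-Glo luminescence.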
VP16 counter: VP16 counterscreen qHTS for inhibitors of ROR gamma transcriptional activity; Drosophila S2 Gal4-VP16 UAS-luciferase, luminescence, 20 h; Potency, µM (highest dose often 53.6 µM), actives largely listed as inhibitors; 310,000 tested, 3.5% active;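 also: Gal4-VP16 expression switched on by copper sulfate through the metallothionein promoter; nearly all actives have a fitted effect of over 50% in size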
LDHA block: qHTS assay for inhibitors of human lactate dehydrogenase; purified LDHA, NADH/diaphorase-resazurin fluorescence; hits give low values; activity change, % (values are at about 110 or 230 µM); 480,000 tested, 0.15% active; AID 1347041, 2019; L-lactate dehydrogenase A chain (Homo sapiens), P00338; in the data active = activity change below about -30%; inconclusive = mostly about -25% to -30%
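LDH5 2 nM; NADH 0.06 mM, pyruvate 0.2 mM; 200 mM Tris pH 7.4, EDTA, Tween-20; 5 min RT. Detection: diaphorase 0.133 mg/mL + resazurin 37 µM, fluorescence ex540/em590 at 0 and 20 min; normalized to enzyme-free and DMSO wells.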
RORgamma inh: qHTS for inhibitors of ROR gamma transcriptional activity | Drosophila S2 Gal4-RORgamma UAS-luciferase reporter, 20 h | Potency, µM (top dose mostly 53.6 µM), usual class: inhibitors | 310,000 tested, 5.4% active | AID 2551, 2010; also: nearly all actives have a fitted effect of over 60% in size
Target sequence (P51450 whole entry, looked up, the tested form may be a part): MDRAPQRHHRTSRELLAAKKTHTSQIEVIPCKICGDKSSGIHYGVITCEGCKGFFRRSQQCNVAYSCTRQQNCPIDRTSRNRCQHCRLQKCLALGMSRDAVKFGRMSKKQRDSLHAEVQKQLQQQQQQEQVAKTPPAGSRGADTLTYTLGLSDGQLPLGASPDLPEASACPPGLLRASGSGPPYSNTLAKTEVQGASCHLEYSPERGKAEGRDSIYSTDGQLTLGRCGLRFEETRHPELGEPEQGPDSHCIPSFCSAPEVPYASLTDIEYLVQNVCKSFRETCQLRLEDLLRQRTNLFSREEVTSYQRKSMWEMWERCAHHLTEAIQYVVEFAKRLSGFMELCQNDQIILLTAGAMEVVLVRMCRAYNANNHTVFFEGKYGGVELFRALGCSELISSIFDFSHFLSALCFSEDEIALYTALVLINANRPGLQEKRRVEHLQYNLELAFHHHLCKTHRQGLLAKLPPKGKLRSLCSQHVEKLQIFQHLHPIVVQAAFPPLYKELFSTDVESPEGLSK
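Drosophila S2 cells stably expressing Gal4-DBD/mouse RORγ fusion under metallothionein promoter plus UAS-luciferase; compound 1 h, then 700 uM CuSO4 induction for 20 h at ambient temperature; inhibition read as reduced luminescence.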
DT40 TDP1 no CPT: qHTS for Inhibitors of human tyrosyl-DNA phosphodiesterase 1 (TDP1): qHTS in cells in absence of CPT | DT40 Tdp1-/- hTDP1 cells, no CPT, ATP luminescence, 48 h | 420,000 tested, 15% active | Potency, µM (doses to about 46.2 µM), usual class: inhibitors | AID 686978, 2013; also: nearly all actives have a fitted effect of over 55% in size
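Chicken DT40 Tdp1-/- cells complemented with human TDP1, screened without camptothecin (DMSO vehicle only), 400 cells/well. Compounds pin-transferred, cells incubated at 37 °C for at least 48 hr. Growth read as ATP-dependent luminescence (CellTiter-Glo, 30 min at RT).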
A number is an active result; - = inactive; ? = inconclusive; . = no result shown; [ ] = another dose, or the depositor's remark. An excerpt weighted towards active compounds, which were near 18% of everything screened. Unless noted, calls follow the shape of the dose curve; as a rule, active = well fitted curve in the direction sought with a large enough effect; inconclusive = small, poorly fitted or top-dose-only effect, or another doubt; inactive = no such curve, though single readings can be large; an effect the other way counts as inactive or inconclusive.

SMILES	IL-1B inflam inh	DT40 TDP1 CPT	VP16 counter	LDHA block	RORgamma inh	DT40 TDP1 no CPT
CCOc1ccccc1NC(=O)Cn1c(=O)n(Cc2ccco2)c(=O)c2ccc(C(=O)NC3CCCC3)cc21	.	?	.	-	.	23µM
CNC(=S)Nc1ccc(C)c(NC(=S)NC)c1	-	-	-	-	?	-
Cc1cc(NC(=O)CC2CCCC2)n(-c2nc3ccccc3[nH]2)n1	-	?	3.5µM	-	1.8µM	21µM
O=C(O)CCN1CCCCC1	.	.	.	-	.	.
COc1cc(C#N)ccc1OCc1csc(-c2cccc(OC)c2OC)n1	.	.	.	-	.	.
Cc1ccc(/C=C2\SC(N3CCCC3)=NC2=O)cc1	.	.	-	.	-	.
O=C(c1ccccc1)N1N=C(c2ccccc2O)CC1c1ccccc1 (stereo unspecified)	-	20.6µM	-	-	-	?
COc1ccccc1-n1c(=O)c2c(n3cnnc13)-c1ccccc1CC21CCCCC1	.	.	.	-	.	.
O=C(CSc1ncnc2sc3c(c12)CCC3)NCc1ccc(F)cc1	.	.	.	-	.	.
c1ccc(-c2nc3ccccc3n2C(c2ccccc2)c2nc3ccccc3[nH]2)cc1 (stereo unspecified)	-	?	.	-	.	?
Cc1ccc2nc(C3CCCN3Cc3nc(CCC(C)C)no3)[nH]c2c1 (stereo unspecified)	-	?	20µM	-	7.1µM	?
COc1ccc2nc(SCC(=O)c3cc(C)n(C)c3C)[nH]c2c1	.	.	.	-	.	.
CC1(c2ccccc2Cl)NC(=O)N(CC(=O)Nc2ccc(N3CCOCC3)cc2)C1=O (stereo unspecified)	-	-	.	-	.	-
Cc1nn(-c2ccccc2)c2c1C1(C(=O)N(C(C)C)c3ccccc31)C(C#N)=C(N)O2 (stereo unspecified)	-	9.2µM	?	-	?	16.4µM
CC(=O)N1CCN(c2ccc(NC(=O)COc3c(C)cc(C)cc3Cl)cc2)CC1	.	.	.	-	.	.
N#Cc1cccc(NC(=O)NCc2ccncc2)c1	.	.	.	-	.	.
COC(=O)c1sc(NC(=O)c2ccc(Cn3cc(Cl)cn3)o2)c(C#N)c1C	-	16.4µM	-	-	-	?
CCn1c(SCC(=O)Nc2cc(C)on2)nc2c(c1=O)SC(C)C2 (stereo unspecified)	-	-	.	-	-[0.365 µM]	?
O=C(Nc1ccccc1)N1CCN(c2cnccn2)CC1	.	.	.	-	.	.
Cc1ccc(Nc2nn3c(=O)c4ccccc4nc3s2)cc1C	.	.	.	-	.	.
CC(Sc1nc2ccccc2s1)C(=O)N(C)Cc1ccccc1 (stereo unspecified)	-67	-	-	-	?	-
COc1ccc(NS(=O)(=O)c2cc(NC(=O)c3ccccn3)ccc2OC)cc1Br	-56	?	.	-	.	-
CN(CC(=O)NC1(C#N)CCCCCC1)Cc1ccc(C(F)(F)F)cc1	.	.	.	-	.	.
Cc1ccc(CN(C)C(=O)CS(=O)(=O)Cc2nc(-c3ccccc3)oc2C)cc1	.	.	.	-	.	.
COCCCNC(=S)NCCNc1nc2c(C)c(C)ccc2cc1C#N	-	-	?	-	18µM	?
SMILES	IL-1B inflam inh	DT40 TDP1 CPT	VP16 counter	LDHA block	RORgamma inh	DT40 TDP1 no CPT
O=C(Cn1c(=O)n(Cc2ccco2)c(=O)c2ccc(C(=O)NC3CCCC3)cc21)Nc1ccc(F)cc1	.	-	.	-	.	-
CCN1C(=O)[C@@H]2[C@H]3C(=CC[C@H]2C1=O)C(=O)[C@H]1OC1[C@H]3O (stereo partly specified)	.	.	?	.	2µM	.
Cc1ccc(S(=O)(=O)/C(C#N)=C\c2ccc(F)cc2)cc1	.	.	.	-	.	.
O=C(CC(CC(=O)c1ccccc1)c1ccccn1)c1ccccc1	-	?	.	-	.	15µM
O=[N+]([O-])c1cnccc1Nc1ccccc1	-	?	-	-	-	?
COc1ccc(NC(=O)C2CCCN(c3nnc(-n4c(C)ccc4C)s3)C2)cc1OC (stereo unspecified)	.	.	.	-	.	.
C[C@@H]1CN([C@H](C)CO)S(=O)(=O)c2ccc(C#Cc3ccccc3F)cc2O[C@H]1CN(C)C(=O)c1ccc2c(c1)OCO2	-73.9	18.4µM	.	-	.	6.51µM
COc1cc(C(=O)ON=C2C=C(C)C(=O)C(C)=C2)cc(OC)c1OC	-	15µM	-	-	-	16µM
COc1ccc(-c2cc(C(=O)NNC3=NCCC3)c3c(C)nn(-c4ccccc4)c3n2)cc1	-	?	?	-	0.32µM	?
COc1ccc(C23CC4CC(CC(C(=O)N(C)Cc5ccc(OC)c(OC)c5)(C4)C2)C3)cc1	.	.	.	-	.	.
COCCNC(=O)CSc1nc2ccccc2c(=O)n1-c1cccc(OC)c1	-	-	-[0.365 µM]	-	-	-
C[C@@H]1CN([C@H](C)CO)C(=O)c2cc(NC(=O)Nc3ccc(C(F)(F)F)cc3)ccc2O[C@H]1CN(C)C(=O)Nc1ccc(F)cc1	-61	?	.	-	.	?
O=C(Nc1nc2ccccc2n1CCN1CCCCC1)c1ccc(Cl)cc1	.	.	?	.	-	.
O=C(CCC(=O)N1CCSc2ccccc21)NCc1ccc(Cl)cc1	-	-	-	-	-	-
Cc1cccc(C)c1NC(=O)CN(Cc1ccc(Br)cc1)S(=O)(=O)c1ccccc1	.	?	.	-	.	15µM
CCOC(=O)c1ccc(-c2ccc(CO)o2)cc1	-	-	?	-	11µM	-
Cc1nn(-c2ccccc2)c2c1N(CCCC(=O)NC(C)c1ccccc1)C(=O)CS2 (stereo unspecified)	.	14.6µM	.	-	.	?
CC1=NN(C(=O)c2ccc(Cn3nc(C)c([N+](=O)[O-])c3C)o2)C(O)(C(F)(F)F)C1 (stereo unspecified)	-	-	7.08µM	-	2.51µM	?
CCCCC(=O)Nc1ccc(C2C(=O)c3ccccc3C2=O)cc1	-	-	.	-	.	?
O=C(Nc1cccc(-c2cccc(Cl)c2)c1)C1CCN(Cc2ccccn2)CC1	-74	?	?	-	20µM	26µM
Cc1cnn(C(=S)NCC2CCCO2)c1 (stereo unspecified)	-	-	?	-	14.1µM	-
CC(=O)Nc1cccc(-c2csc(Nc3ccc(C)cn3)n2)c1	-100	-	-	-	-	?
CCOC(=O)C(CC)n1cnc2c(cnn2-c2ccc(Cl)cc2)c1=O (stereo unspecified)	-	?	-	-	-	18.4µM
CC(C)(C)NCC(O)COc1cccc2c1CC(O)C(O)C2 (stereo unspecified)	-	-	-	-	-	-
Cc1ccc2nsnc2c1NC(=O)c1ccc(C#N)cc1F	.	.	.	-	.	.
O=C(Nc1ccc2c(c1)OCCO2)C1CCN(S(=O)(=O)c2cccs2)CC1	-	-	-	-	-	?

Compound activity (PubChem BioAssay)
